# Results filed as inconclusive are left out. Active and inactive are the calls of the source. Unless noted, calls come from the whole dose curve.
# Assays:
# [1] = qHTS for Inhibitors of the Functional Ribonucleoprotein Complex (vRNP) of Lassa (LASV) Arenavirus: LASV Primary Screen - GLuc reporter signal (AID 1347082; calls by dose curve; tested in HEK293 reporter line; note: nearly all actives have a fitted effect of over 60% in size; note: potency is the fitted concentration of half-maximal effect; for activity change, negative = inhibition: % is set by controls: 0 for no effect and ±100 for the full control effect)
# [2] = qHTS for Inhibitors of the Functional Ribonucleoprotein Complex (vRNP) of Lassa (LASV) Arenavirus: Viability assay - alamar blue signal for LASV Primary Screen (AID 1347083; calls by dose curve; tested in HEK293 reporter line; note: nearly all actives have a fitted effect of over 80% in size; note: potency is the fitted concentration of half-maximal effect)
# [3] = biological target: Nucleoprotein (Lymphocytic choriomeningitis virus (strain Armstrong)) (UniProt P09992); assay: qHTS for Inhibitors of the Functional Ribonucleoprotein Complex (vRNP) of Lymphocytic Choriomeningitis Arenaviruses (LCMV): LCMV Primary Screen - GLuc reporter signal (AID 1347086); note: nearly all actives have a fitted effect of over 70% in size; note: potency is the fitted concentration of half-maximal effect; for activity change, negative = inhibition: % is set by controls: 0 for no effect and ±100 for the full control effect
# [4] = Primary qHTS to identify inhibitors of SARS-CoV-2 cell entry (AID 1645846); details: activity change, negative = inhibition: at 57.1 µM (top of the series) unless noted; note: nearly all actives have a fitted effect of over 45% in size; note: potency is the fitted concentration of half-maximal effect
# Method in brief: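 Inhibition of spike-mediated entry was scored in human ACE2-transfected Expi293F cells. Particles were MLV-pseudotyped with Wuhan-Hu-1 S carrying a 19-aa C-terminal deletion; signal was luciferase after two days, scaled between spike PP and fusion-protein-free PP.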
# [5] = Cytotoxicity counterscreen for inhibitors of SARS-CoV-2 cell entry (AID 1645845); note: nearly all actives have a fitted effect of over 50% in size; note: potency is the fitted concentration of half-maximal effect
# Method in brief: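 Counterscreen run in the same HEK293-ACE2 line as the pseudotyped-particle entry assay, without particles. Viability after 48 h at 37 C was read as ATP luminescence, scaled between cell-containing and cell-free wells.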
# [6] = qHTS profiling of the MIPE4 collection as inhibitors of Plasmodium falciparum (3D7) proliferation (AID 743344; call rule not given here;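 note: scaled between DMSO vehicle wells and 0.29 µM artemisinin as full inhibition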); details: P. falciparum 3D7 in erythrocytes, SYBR Green DNA fluorescence, 72 h; at 28.5 µM (top of the series) unless noted
# Method in brief: (§1)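 Parasite DNA was quantified by SYBR Green I fluorescence (ex 485, em 535 nm) after overnight lysis in saponin/Triton buffer at room temperature. Cultures at 0.3% parasitemia and 2.5% hematocrit were first exposed to compound for 72 h at 37 C; signals were normalised to artemisinin (0.29 uM) and vehicle wells.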
# [7] = qHTS profiling of the MIPE4 collection as inhibitors of Plasmodium falciparum (DD2) proliferation (AID 743345; call rule not given here); details: P. falciparum Dd2 in erythrocytes, SYBR Green DNA, 72 h; at 28.5 µM (top of the series) unless noted
# Method in brief: as §1
# [8] = qHTS profiling of the MIPE4 collection as inhibitors of Plasmodium falciparum (DD2) proliferation (Rep 2) (AID 743346; call rule not given here); details: P. falciparum Dd2 in erythrocytes, SYBR Green DNA, 72 h; at 28.5 µM (top of the series) unless noted
# Method in brief: as §1
# [9] = qHTS profiling of the MIPE4 collection as inhibitors of Plasmodium falciparum (HB3) proliferation (AID 743347; call rule not given here;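 note: plate controls were DMSO vehicle wells for no effect and artemisinin wells for full effect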); details: P. falciparum HB3 in erythrocytes, SYBR Green DNA, 72 h; at 28.5 µM (top of the series) unless noted
# Method in brief: as §1
# [10] = Primary qHTS for inhibitors of SARS-S pseudo-typed particle cell entry (AID 1479145); note: % is set by controls: 0 for no effect and ±100 for the full control effect; nearly all actives have a fitted effect of over 45% in size
# [11] = Primary qHTS for Huh7 cytotoxicity: counterscreen for inhibitors of MERS-S pseudotyped particle cell entry (AID 1479147); details: outcome: dose series up to 57.1 µM unless noted
# [12] = Primary qHTS for inhibitors of MERS-S pseudo-typed particle cell entry (AID 1479149); note: nearly all actives have a fitted effect of over 60% in size
# [13] = Primary qHTS for Vero E6 cytotoxicity: counterscreen for inhibitors of SARS-S pseudo-typed particle cell entry (AID 1479150); details: outcome: dose series up to 57.1 µM unless noted
# [14] = Validation screen for inhibitors of Lassa infection (AID 463096); note: % is set by controls: 0 for no effect and ±100 for the full control effect
# [15] = Inducers of the Endoplasmic Reticulum Stress Response (ERSR) in human glioma: Validation (AID 504836; active = well fitted curve in the direction sought with a large enough effect; note: 0% is about no effect)
# Method in brief: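 Stably transfected U87-MG glioma cells carrying a GRP78-based luciferase sensor; 16 h compound incubation. Luminescence end-point read 10 min after Bright-Glo addition at room temperature.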
# [16] = Confirmatory qHTS to identify inhibitors of SARS-CoV-2 cell entry (AID 1645844); note: potency is the fitted concentration of half-maximal effect; nearly all actives have a fitted effect of over 45% in size
# Method in brief: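 HEK293-ACE2, overnight seeding; cpd 1 h, 37C/5% CO2; + SARS-CoV-2-S MLV PP (Wuhan-Hu-1, ΔC19); 48 h; Bright-Glo luminescence. Data normalised to S PP and bald PP wells.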
# [17] = VSVG counterscreen qHTS to identify inhibitors of SARS-CoV-2 cell entry (AID 1645847); note: potency is the fitted concentration of half-maximal effect; nearly all actives have a fitted effect of over 65% in size
# Method in brief: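 Luminescence from a luciferase reporter, normalised to bald particle and VSV-G pseudotyped particle wells, is the read-out. Cells are HEK293 expressing human ACE2, exposed to compound 1 h before a 48 h particle infection at 37 °C.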
# Sequence of Nucleoprotein (Lymphocytic choriomeningitis virus (strain Armstrong)) (P09992 whole entry, looked up): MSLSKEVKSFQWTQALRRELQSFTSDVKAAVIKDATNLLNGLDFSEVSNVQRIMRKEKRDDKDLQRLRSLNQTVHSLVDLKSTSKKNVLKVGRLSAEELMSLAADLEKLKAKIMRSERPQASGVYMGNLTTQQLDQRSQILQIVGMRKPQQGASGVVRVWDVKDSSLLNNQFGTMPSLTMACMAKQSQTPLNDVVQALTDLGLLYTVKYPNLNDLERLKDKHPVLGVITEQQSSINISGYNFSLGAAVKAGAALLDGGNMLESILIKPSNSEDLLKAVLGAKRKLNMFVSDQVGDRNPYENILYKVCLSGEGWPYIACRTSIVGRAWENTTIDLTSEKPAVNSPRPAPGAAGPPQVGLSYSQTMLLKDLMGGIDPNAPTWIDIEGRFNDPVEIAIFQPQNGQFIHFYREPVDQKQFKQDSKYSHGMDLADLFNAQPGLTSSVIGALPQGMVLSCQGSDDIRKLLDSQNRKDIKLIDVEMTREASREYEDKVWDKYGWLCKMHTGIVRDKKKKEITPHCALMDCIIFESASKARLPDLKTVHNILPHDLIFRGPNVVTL
structure (smiles),measurement,setting,value
Oc1ccc(-c2ccc(-c3cc(Nc4cccc(CNC5CC5)c4)n[nH]3)cc2)c(O)c1,Potency,[1],24.3 µM (active)
same,Potency,[2],3.06 µM (active)
same,Potency,[3],12.2 µM (active)
same,Potency,[4],10 µM (active)
CC(C)C[C@H](NC(=O)CNC(=O)c1cc(Cl)ccc1Cl)B1OC(=O)CC(CC(=O)O)(C(=O)O)O1 (stereo not given in full),Potency,[1],7.69 µM (active)
same,Potency,[2],1.93 µM (active)
same,Potency,[5],0.891 µM (active)
same,"activity change, negative = inhibition",[4],-99.4%
CCN(CC)CCNC(=O)c1ccc2nc(-c3ccccc3)c(-c3ccc(CN4CCC(n5c(=O)[nH]c6ccccc65)CC4)cc3)nc2c1,Potency,[1],34.3 µM (active)
same,Potency,[2],21.7 µM (active)
same,Potency,[4],4.47 µM (active)
C[C@H](CCC(=O)O)[C@H]1CC[C@H]2[C@H]3[C@@H](CC[C@]12C)[C@@]1(C)CC[C@@H](O)C[C@H]1C[C@@H]3O,"parasite growth, % of DMSO control",[6],8.82%
same,"parasite growth remaining, % of DMSO control (lower = more inhibition)",[7],12.3%
same,"parasite growth, % of control (lower = inhibition)",[8],16.6%
same,"growth, % of control",[9],23.1%
same,Potency,[1],inactive
same,Potency,[2],inactive
same,Potency,[10],inactive
same,outcome,[11],inactive
same,Potency,[12],inactive
same,outcome,[13],inactive
same,Potency,[5],inactive
same,"activity change, negative = inhibition",[4],0.336%
CN(C)C(=O)/N=N/C(=O)N(C)C,Potency,[14],inactive
same,outcome,[15],inactive
same,Potency,[1],inactive
same,Potency,[2],inactive
same,Potency,[3],inactive
N=c1ccn2c(n1)O[C@H]1[C@H](O)[C@@H](CO)O[C@H]12,outcome,[15],inactive
same,Potency,[1],inactive
same,Potency,[2],inactive
same,Potency,[3],inactive
CCN(CC)CCCCNc1ncc2c(n1)N(C)C(=O)N(c1c(Cl)c(OC)cc(OC)c1Cl)C2,Potency,[1],34.3 µM (active)
same,Potency,[2],34.3 µM (active)
same,Potency,[4],6.31 µM (active)
OC[C@H]1O[C@@H](n2cnc3c(NC4CCCC4)ncnc32)[C@H](O)[C@@H]1O,outcome,[15],inactive
same,Potency,[1],inactive
same,Potency,[2],inactive
same,Potency,[3],inactive
O=C(CCCCCCNC(=O)c1cnc(N(c2ccccc2)c2ccccc2)nc1)NO,Potency,[1],inactive
same,Potency,[2],30.6 µM (active)
same,Potency,[3],inactive
same,Potency,[4],inactive
CC=C(C)C(=O)O[C@H]1C(C)=C[C@]23C(=O)[C@@H](C=C(CO)[C@@H](O)[C@]12O)[C@H]1[C@@H](C[C@H]3C)C1(C)C,"parasite growth remaining, % of DMSO control (lower = more inhibition)",[7],78.2%
same,Potency,[1],inactive
same,Potency,[2],4.32 µM (active)
same,Potency,[3],inactive
COc1ccc(Nc2cc(-c3cnc(N)nc3)nc(N3CCOCC3)n2)cn1,Potency,[1],12.2 µM (active)
same,Potency,[2],3.85 µM (active)
same,Potency,[16],0.341 µM (active)
same,Potency,[17],1.08 µM (active)
O=C1NC(=O)C(c2cnc3ccccn23)=C1c1cn2c3c(cccc13)CN(C(=O)N1CCOCC1)CC2,Potency,[1],inactive
same,Potency,[2],6.85 µM (active)
same,Potency,[3],inactive
same,Potency,[5],inactive
same,Potency,[17],0.215 µM (active)
CCc1ccc(C(=O)Nc2cc(CN3CCN(C)CC3)cc(C(F)(F)F)c2)cc1C#Cc1cnc2ccnn2c1,Potency,[1],inactive
same,Potency,[2],21.7 µM (active)
same,Potency,[5],31.6 µM (active)
same,Potency,[4],22.4 µM (active)

# Reference: PubChem BioAssay (NCATS)
